# Data taken from PubChem BioAssay.
# Columns and labels:
# [1] = target: Tumor necrosis factor receptor superfamily member 10B (Homo sapiens) (UniProt O14763); assay: viability loss of caspase-8 NB7 cells with TRAIL – with/without TRAIL, luminescence panel, confirmation (AID 651596); settings: NB7 neuroblastoma + caspase-8, TRAIL sensitization, NB7 Caspase-8, with TRAIL, mean of runs, at 10 µM, stronger effect = higher value
# [2] = as above; settings: NB7 neuroblastoma + caspase-8, without TRAIL, NB7 Caspase-8, without TRAIL, mean of runs, at 10 µM
# Chain of Tumor necrosis factor receptor superfamily member 10B (Homo sapiens) (O14763 whole entry, looked up): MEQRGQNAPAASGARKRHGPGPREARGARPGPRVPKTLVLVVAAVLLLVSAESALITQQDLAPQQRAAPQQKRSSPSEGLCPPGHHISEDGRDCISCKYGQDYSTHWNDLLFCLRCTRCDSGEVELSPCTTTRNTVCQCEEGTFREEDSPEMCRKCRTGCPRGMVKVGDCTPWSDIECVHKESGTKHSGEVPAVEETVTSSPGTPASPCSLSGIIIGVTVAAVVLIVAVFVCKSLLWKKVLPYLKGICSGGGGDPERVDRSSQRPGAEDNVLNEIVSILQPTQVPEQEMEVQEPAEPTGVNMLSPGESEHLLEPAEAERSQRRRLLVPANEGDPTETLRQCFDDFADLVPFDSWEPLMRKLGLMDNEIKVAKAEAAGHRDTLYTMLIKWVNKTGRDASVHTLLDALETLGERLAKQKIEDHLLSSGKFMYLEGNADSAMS
SMILES,activity [1],activity [2]
COc1cccc(C(=O)Oc2c(CN3CCOCC3)cc(Cl)c3cccnc23)c1,49%,60.3%
Cc1ccccc1C(=O)Nc1ccc2c(c1)OCCO2,61.1%,63.2%
O=C(CCl)N1CCN(S(=O)(=O)c2ccc3c(c2)CCC3)CC1,97.7%,97.1%
CC1CCC(C(C)C)C(OC(=O)Cn2c(-c3ccccc3)[n+](C)c3ccccc32)C1 (stereo not drawn),70.2%,61.2%
C[C@H](NC(=O)c1ncn2c1c(=O)[nH]c1ccc(Br)cc12)c1ccccc1,27.2%,7.95%
CCOc1cc(C(=O)O/N=C(\N)c2ccccn2)cc(OCC)c1OCC,91.1%,78.5%
COn1c(SCc2cccc(Cl)c2)nc2ccccc2c1=O,52.4%,26.3%
FC(F)(F)c1nnc(-c2ccccc2)nc1Sc1ccc(Cl)cc1,42.7%,46.2%
COC(=O)c1ccc2c(c1)C(C)(C)C(/C=C/c1ccc(O)cc1)=[N+]2C,43.9%,76.1%
COc1ccc(Oc2c(Cl)cnn(-c3ccc(F)cc3)c2=O)cc1,98%,94.2%
CSc1ccc(/C=C/C(=O)c2c(O)cc(C)oc2=O)cc1,78.7%,82.2%
COc1cc2sc3ccc(C#CC4(O)CCCCC4)cc3c(=O)c2cc1OC,71.4%,71.4%
FC(F)(F)c1cc(CCN2CCNC[C@@H]2CC2CCCCC2)cc(C(F)(F)F)c1,35.1%,84.2%
C#CCN(C[C@@H]1[C@@H](OC(=O)Nc2cccs2)[C@@H](OC(=O)Nc2cccs2)Cn2c(=O)ccc(=O)n21)S(=O)(=O)c1ccc(C)cc1,96.5%,95.8%
O=C(/C=C/Nc1ccc(F)cc1)c1cccs1,69.7%,65%
CCOC(=O)c1nn(-c2ccc3c(c2)CCN3C(C)=O)cc1O,47%,47.6%
O=C(CCl)N=c1sccn1Cc1ccc(Cl)cc1Cl,99.3%,99.2%
O=C(Nc1ccc(N2CCOCC2)cc1)c1csc(COCCO)n1,54.5%,59.1%
NC(Cc1ccc(Cl)cc1)c1csc(NC(=O)NCC2CCCCC2)n1 (stereo not drawn),58.4%,88.1%
Cc1ccc(C2=NN(C(=O)CCl)C(c3cccs3)C2)o1 (stereo not drawn),99.6%,99.1%
CN(C(=O)c1ccccc1)c1nc2ccccc2s1,84.3%,72.3%
OCC1OC(n2cnc3c(=S)nc[nH]c32)CC1O (stereo not drawn),31.4%,35.7%

SMILES,activity [1],activity [2]
Cc1ccc(Nc2nc(NCc3ccco3)c3ccccc3n2)cc1,41.2%,45.6%
Cn1cnc([N+](=O)[O-])c1Sc1nc(N)nc2c1ncn2C1CC(O)C(CO)O1 (stereo not drawn),68.8%,65.6%
COc1cccc(NC(=O)Nc2nc(-c3ccc(OC)c(OC)c3)cs2)c1,98.5%,99.2%
COc1cccc(C(=O)Nc2ccc(NC(=O)C(C)(C)C)cn2)c1,79.7%,83%
O=C1C(=C(I)I)c2ccccc2-c2ccccc21,38%,99.6%
COc1cccc(C(=O)Nc2nc3ccccc3[nH]2)c1,91%,85.3%
COc1cccc(N2C(N)=NC(N)=NC2(C)C)c1,79.7%,85%
Cc1ccc2[nH]c(-c3ccccc3)cc(=O)c2c1,64.8%,63%
Cc1ccnc(NC(=S)NC(=O)c2cccs2)c1,90%,87.7%
O=C(N/N=C/c1cccc([N+](=O)[O-])c1)c1ccc2c(c1)OCCO2,73.3%,61.3%
CCN1CCN(Cc2ccc(NC(=O)c3cc(NC(=O)c4cnnc5ccccc45)cc(OC)c3)cc2C(F)(F)F)CC1,55.2%,93.9%
Cc1ccc(NC(=O)c2ccc(C)cc2)cc1,64.9%,63.8%
COc1cc(/C=C/c2nc3ccccc3c(=O)[nH]2)ccc1OC(F)F,55.6%,54.7%
CCOC(=O)c1cnc(-n2nc(C)cc2C)nc1N(C)C,55.4%,52.1%
CCc1nnc(NC(=O)CSc2nc3c(cc2C#N)CCCC3)s1,62.8%,72.3%
Cc1ccc(CN=c2c([N+](=O)[O-])nn(-c3cccc(C)c3)n2O)cc1,16.2%,24.7%
O=C(/C=C/c1ccc2c(c1)OCO2)Nc1cccnc1,71.1%,76.2%
O=[N+]([O-])c1ccc(-[n+]2ccc3ccccc3c2)c([N+](=O)[O-])c1,93.3%,98.8%
Cc1cc(-c2nc3cc(F)ccc3s2)ccc1N,74.5%,68.6%
c1ccc2oc(-c3csc(N4CCOCC4)n3)cc2c1,67.7%,51.3%
N#Cc1nc(Nc2cccc(Cl)c2)c2ncn(C3CCCC3)c2n1,76.7%,57.3%
CCc1ccc(-c2cn3nc(C)c(C)nc3n2)cc1,75.3%,63.9%
